The values that follow come from PubChem BioAssay.

Test [1] is described as follows: viability loss with induced miR-34 in A549 – imaging, A549 dox-inducible miR-34, nuclei and caspase counts, primary screen (AID 1347080). Also: test concentration not given here. The note with it: A549 miR-34 inducible, Hoechst nuclei count, 48 h.
A short description of test [2]: MELAS cybrid and Rieske KO viability enhancers – cell-based, MELAS cybrids, Rieske KO mouse fibroblasts, CellTiter-Glo, primary screen (AID 1508586;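 active = mean z-score across replicates of 1.96 or higher in either the MELAS or the Rieske mutant cell line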;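 also: test concentration not given here; z relative to plate mean and SD of compound and empty wells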). The note with it: low glucose. In general terms: Cellular ATP, detected with luciferase, serves as a proxy for viable cell number.
Test [3] is described as follows: galactose survival enhancers in mitochondrial complex I cybrids – cell-based, galactose medium, ATP luminescence, primary screen (AID 1645843;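 active = z-score of at least 1.8 in each of two replicates, scored against plate mean and spread of sample wells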;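 also: positive z means more ATP and so rescue of galactose-driven cybrid death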). The note with it: complex I mutant cybrid cells, 72 h, stronger effect = higher value.
Setting [4] is: stronger effect = lower value, cell number ratio, induced over uninduced.
The mark [5] stands for this setting: measured here: relative caspase fold change +Dox/-Dox.
Setting [6] is: measured here: total cells with miR-34 induction, stronger effect = lower value.
[7] abbreviates: measured here: total cells without miR-34 induction.
The mark [8] stands for this setting: MELAS cybrid survival, CellTiter-Glo 48 h, stronger effect = higher value.
Setting [9] is: Rieske KO mouse fibroblast survival, CellTiter-Glo 72 h.

Molecules are shown by their SMILES. Values joined by “and” are separate entries in the source; they are usually repeats but may differ in a detail not shown here. Equal values may be shown once. Active and inactive are the calls of the source.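 The calls were made as follows, unless noted: active = compounds whose cell count with miR-34 switched on is under 0.7 times the count with it off; inactive = the rest.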

With `Nc1nc2ccccc2c(=O)[nH]1`, the figures for the fold change in test [1] (setting [4]) and in test [1] (setting [5]) were 0.901 (inactive) and 0.247, respectively. The cell count in test [1] (setting [6]) was 8880; in test [1] (setting [7]) it was 9860. Also, the z-score in test [2] (setting [8]) is 0.855 (inactive); in test [2] (setting [9]) it was -0.798; in test [3] it was 0.65 (inactive).

As for `Cc1nn(C)c(C)c1-c1ccnc(N2CCCC2c2nc(-c3cccnc3)no2)n1` (stereo unspecified), the results for the fold change in test [1] (setting [4]) and in test [1] (setting [5]) were 0.869 (inactive) and 1.21, respectively. Moreover, the cell count in test [1] (setting [6]) came to 6880; in test [1] (setting [7]), 7910. Also, the z-score in test [2] (setting [8]) is -0.00142 (inactive); in test [2] (setting [9]), 0.462; in test [3], -0.385 (inactive).

On to `CC(C)n1ncc(NC(=O)Cn2ccc(-c3ccc(C(F)(F)F)cc3)n2)n1`, for which the fold change in test [1] (setting [4]) is 0.965 (inactive); in test [1] (setting [5]), 1.03. Moreover, the cell count was determined as 5250 in test [1] (setting [6]) and 5440 in test [1] (setting [7]). For the same compound, the z-score was 1.15 (inactive) in test [2] (setting [8]), -0.0246 in test [2] (setting [9]) and 0.42 (inactive) in test [3].

For `COc1ccc(CN(C)C(=O)Nc2nc(C)n(C)n2)c2cccnc12`, the fold change in test [1] (setting [4]) was 0.889 (inactive); in test [1] (setting [5]) it was 0.916. The cell count in test [1] (setting [6]) stood at 8870; in test [1] (setting [7]), 9980. Also, the z-score in test [2] (setting [8]) is 0.16 (inactive); in test [2] (setting [9]), -0.562; in test [3] it was -0.55 (inactive).

On to `O=C(c1cccc(=O)[nH]1)N(Cc1cccnc1)Cc1ccc2c(c1)OCO2`, for which the fold change in test [1] (setting [4]) was 0.964 (inactive); in test [1] (setting [5]), 1.96. Moreover, the cell count in test [1] (setting [6]) came out at 9470; in test [1] (setting [7]) it was 9830. The z-score in test [2] (setting [8]) is -0.318 (inactive); in test [2] (setting [9]), 0.234; in test [3] it was -0.17 (inactive).

Take `O=C(Cc1noc2ccccc12)NCCOc1cccnc1`: the fold change in test [1] (setting [4]) was 0.924 (inactive); in test [1] (setting [5]) it was 1.95. Besides, the cell count in test [1] (setting [6]) was 9890; in test [1] (setting [7]) it was 10700. In addition, the z-score is -0.132 (inactive) in test [2] (setting [8]), -0.425 in test [2] (setting [9]) and -0.56 (inactive) in test [3].

With `O=S(=O)(O)c1cccc2cccc(Nc3ccccc3)c12`, the fold change in test [1] (setting [4]) is 0.946 (inactive); in test [1] (setting [5]) it was 0.486. Moreover, the cell count in test [1] (setting [6]) amounted to 8990; in test [1] (setting [7]), 9500. The z-score in test [2] (setting [8]) was -0.258 (inactive); in test [2] (setting [9]) it was -0.0194; in test [3], 0.715 (inactive).

With `Cc1ccc(C(=O)N2CCC(Cc3ccccc3)CC2)cc1`, the fold change in test [1] (setting [4]) was 0.922 (inactive); in test [1] (setting [5]), 1.12. Besides, the cell count is 7870 in test [1] (setting [6]) and 8540 in test [1] (setting [7]). The z-score in test [2] (setting [8]) was -0.903 (inactive); in test [2] (setting [9]), 0.658; in test [3], -0.71 (inactive).

On to `Cc1cc(NC(=O)Cn2cc(-c3cccc4cccnc34)cn2)n(C)n1`, for which the fold change in test [1] (setting [4]) was 0.876 (inactive); in test [1] (setting [5]), 0.926. Further, the cell count in test [1] (setting [6]) is 8830; in test [1] (setting [7]), 10100. Further, the figures for the z-score in test [2] (setting [8]), in test [2] (setting [9]) and in test [3] were -0.478 (inactive), -0.249 and -0.585 (inactive), respectively.

With `NC(=O)c1cncc(Br)c1`, the results for the fold change in test [1] (setting [4]) and in test [1] (setting [5]) were 0.888 (inactive) and 0.503, respectively. Further, the cell count came out at 8870 in test [1] (setting [6]) and 9990 in test [1] (setting [7]). The z-score was 0.375 (inactive) in test [2] (setting [8]), -0.195 in test [2] (setting [9]) and 0.76 (inactive) in test [3].

Turning to `COc1ccc(CN2CCN(c3nccc(-c4cn(C)nc4C)n3)CC2=O)cc1`, the fold change is 0.778 (inactive) in test [1] (setting [4]) and 1.57 in test [1] (setting [5]). The cell count in test [1] (setting [6]) is 4640; in test [1] (setting [7]), 5960. For the same compound, the z-score in test [2] (setting [8]) was 4.51 (active); in test [2] (setting [9]), 2.53; in test [3], -0.37 (inactive).

On to `O=C1CN(C(=O)Nc2nncs2)CCN1Cc1cccc(F)c1`, for which the results for the fold change in test [1] (setting [4]) and in test [1] (setting [5]) were 0.896 (inactive) and 1.07, respectively. The cell count in test [1] (setting [6]) amounted to 9320; in test [1] (setting [7]), 10400. For the same compound, the values for the z-score in test [2] (setting [8]), in test [2] (setting [9]) and in test [3] were 0.315 (inactive), -0.441 and -0.53 (inactive), respectively.

As to `O=c1ccc2ccccc2[nH]1`, the fold change in test [1] (setting [4]) is 0.871 (inactive); in test [1] (setting [5]), 0.441. In addition, the cell count amounted to 8280 in test [1] (setting [6]) and 9510 in test [1] (setting [7]). For the same compound, the z-score in test [2] (setting [8]) is 1.28 (inactive); in test [2] (setting [9]), 0.0217; in test [3], 0.98 (inactive).

Turning to `CC(c1cccc(O)c1)N(C)C` (stereo unspecified), the fold change was 0.895 (inactive) in test [1] (setting [4]) and 0.805 in test [1] (setting [5]). Moreover, the figures for the cell count in test [1] (setting [6]) and in test [1] (setting [7]) were 8630 and 9640, respectively. Moreover, the z-score in test [2] (setting [8]) is -0.0784 (inactive); in test [2] (setting [9]) it was -0.273; in test [3], 0.205 (inactive).

As for `C=CCNC(=O)c1cccnc1-c1ccc(OC)c2ncccc12`, the fold change is 0.914 (inactive) in test [1] (setting [4]) and 1.9 in test [1] (setting [5]). Also, the cell count was 9130 in test [1] (setting [6]) and 9990 in test [1] (setting [7]). In addition, the z-score is -0.163 (inactive) in test [2] (setting [8]), -0.219 in test [2] (setting [9]) and -0.545 (inactive) in test [3].

Regarding `O=C(O)CCc1c(C(=O)O)[nH]c2cc(Cl)cc(Cl)c12`, the fold change in test [1] (setting [4]) is 0.85 (inactive); in test [1] (setting [5]), 0.683. Further, the cell count in test [1] (setting [6]) came to 8390; in test [1] (setting [7]), 9880. For the same compound, the z-score in test [2] (setting [8]) is 0.688 (inactive); in test [2] (setting [9]), 0.122; in test [3], 0.585 (inactive).

Take `COc1cc2c(cc1-c1nnc3ccccn13)OCO2`: the fold change was 0.908 (inactive) in test [1] (setting [4]) and 2.79 in test [1] (setting [5]). The cell count in test [1] (setting [6]) stood at 8030; in test [1] (setting [7]), 8840. Moreover, the z-score in test [2] (setting [8]) was 0.597 (inactive); in test [2] (setting [9]), -0.284; in test [3], -0.465 (inactive).

`Cc1nn(C)cc1-c1ccnc(NCc2nc(Cc3ccccc3)no2)n1`: the figures for the fold change in test [1] (setting [4]) and in test [1] (setting [5]) were 0.883 (inactive) and 1.22, respectively. Besides, the cell count in test [1] (setting [6]) was determined as 8680; in test [1] (setting [7]) it was 9840. Also, the values for the z-score in test [2] (setting [8]), in test [2] (setting [9]) and in test [3] were -0.288 (inactive), -0.167 and -0.52 (inactive), respectively.

`O=C(O)c1ccc(B(O)O)cc1`: the fold change in test [1] (setting [4]) was 0.887 (inactive); in test [1] (setting [5]) it was 0.4. Besides, the cell count in test [1] (setting [6]) is 8340; in test [1] (setting [7]), 9400. Besides, the z-score is 0.638 (inactive) in test [2] (setting [8]), 0.194 in test [2] (setting [9]) and 0.105 (inactive) in test [3].

For `CC(C)C1CCC(C(=O)NC(Cc2ccccc2)C(=O)O)CC1` (stereo unspecified), the fold change is 0.94 (inactive) and 0.917 (inactive) in test [1] (setting [4]); 2.3 and 1.08 in test [1] (setting [5]). The cell count was 9290 and 9300 in test [1] (setting [6]); 9880 and 10100 in test [1] (setting [7]). Besides, the z-score in test [2] (setting [8]) was -0.394 (inactive); in test [2] (setting [9]), 0.0104; in test [3], 0.805 (inactive).

With `OB(O)c1ccccc1`, the fold change in test [1] (setting [4]) was 0.876 (inactive); in test [1] (setting [5]), 0.386. For the same compound, the cell count is 7850 in test [1] (setting [6]) and 8950 in test [1] (setting [7]). Also, the z-score in test [2] (setting [8]) is -0.818 (inactive); in test [2] (setting [9]), 0.216; in test [3] it was 0.615 (inactive).

For the compound `COc1ccc(-c2cc(-n3cccn3)ncn2)c(-n2cccn2)c1`, the fold change in test [1] (setting [4]) was 0.922 (inactive); in test [1] (setting [5]), 1.07. The cell count was 8340 in test [1] (setting [6]) and 9050 in test [1] (setting [7]). Moreover, the z-score was -0.554 (inactive) in test [2] (setting [8]), 0.208 in test [2] (setting [9]) and -0.595 (inactive) in test [3].

For `NS(=O)(=O)c1ccc(C(=O)NCCn2cccn2)cc1`, the fold change in test [1] (setting [4]) is 0.945 (inactive); in test [1] (setting [5]), 1.97. Besides, the cell count in test [1] (setting [6]) is 9500; in test [1] (setting [7]), 10100. Further, the z-score in test [2] (setting [8]) was -0.281 (inactive); in test [2] (setting [9]), -0.563; in test [3], -0.555 (inactive).
